# Screening data: PubChem, National Center for Advancing Translational Sciences (NCATS)
# Shown are actives, neighbours in structure and some others; about 12% of the full set was active somewhere.
# HP1b chromo inh = inhibitors of HP1-beta chromodomain binding to methylated histone tails. AlphaScreen HP1-beta / biotin-H3K9me3 peptide binding. Potency, µM (top dose mostly 114 µM), usual class: inhibitors. actives 0.56% (n = 390,000); further: nearly all actives have a fitted effect of over 70% in size
# Target sequence (P83916 whole entry, looked up): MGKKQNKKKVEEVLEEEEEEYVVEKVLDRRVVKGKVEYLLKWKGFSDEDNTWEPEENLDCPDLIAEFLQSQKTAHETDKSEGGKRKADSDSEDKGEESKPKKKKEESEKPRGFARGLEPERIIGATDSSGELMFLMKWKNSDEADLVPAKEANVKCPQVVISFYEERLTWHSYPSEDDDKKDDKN
#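 Compound inhibition of the preformed complex between 50 nM HP1-beta and 50 nM biotinylated H3K9me3 peptide was read by AlphaScreen. Buffer was PBS pH 7.4 with 0.01% Tween-20. Incubations ran 30 min at room temperature, with 10 ug/mL donor/acceptor beads.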
# Sfp inh = inhibitors of Bacillus subtilis Sfp phosphopantetheinyl transferase | Q9F4F7 | Biochemical Sfp PPTase activity, qHTS | Potency, µM, most hits filed as inhibitors | actives 3.5% (n = 310,000) | AID 1490;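 further: the enzyme is Sfp with the accession as filed and its product quenches rhodamine fluorescence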
#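 Sfp 15 nM + cpd, 15 min RT; start w/ rhodamine-CoA 5 uM, BHQ-2-YbbR 12.5 uM (final); 50 mM Hepes pH 7.6, 10 mM MgCl2, 0.01% NP-40, 0.01% BSA; read 525/598 nm at 0 and 30 min.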
# L3MBTL1 inh = L3MBTL1 (human) inhibition | Q9Y468 | AlphaScreen L3MBTL1–H3K9me1 peptide binding | Potency, µM (top dose mostly 57.1 µM), most hits filed as inhibitors | actives 0.66% (n = 230,000); further: nearly all actives have a fitted effect of over 60% in size
#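 L3MBTL1 (50 nM) pre-complexed 30 min with biotinylated H3(1-15)K9me1 peptide (75 nM), then compounds added for 30 min at room temperature; AlphaScreen streptavidin donor/nickel chelate acceptor beads (10 ug/mL final) read after 30 min dark incubation.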
# G9a inh = G9a (human) methyltransferase inhibition | G9a H3K9 monomethylation, AlphaScreen, 2 h | Potency, µM (series often up to 102 µM), most hits filed as inhibitors | actives 8.8% (n = 350,000) | AID 504332; further: nearly all actives have a fitted effect of over 75% in size
# Target sequence (Q96KQ7 913-1193 limits assumed): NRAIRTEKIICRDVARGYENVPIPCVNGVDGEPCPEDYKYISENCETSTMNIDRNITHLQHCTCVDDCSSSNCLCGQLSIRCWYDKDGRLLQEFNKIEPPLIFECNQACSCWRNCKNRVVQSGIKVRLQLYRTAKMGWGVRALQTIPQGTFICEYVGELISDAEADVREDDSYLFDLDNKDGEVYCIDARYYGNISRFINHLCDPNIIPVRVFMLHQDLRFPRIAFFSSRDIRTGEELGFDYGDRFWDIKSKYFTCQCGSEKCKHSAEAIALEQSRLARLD
#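 G9a (20 nM) was preincubated 15 min with compound, then reacted 2 h at room temperature with 500 nM biotin-H3K9 peptide and 20 µM SAM. Monomethyl-H3K9 detected by AlphaScreen using anti-H3K9me1 antibody.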
# JMJD2A Tudor = JMJD2A Tudor domain (human) inhibition; Potency, µM (top dose mostly 114 µM), actives largely listed as inhibitors; actives 4.4% (n = 390,000); AlphaScreen JMJD2A-Tudor / H3K4me3 peptide binding; O75164; further: nearly all actives have a fitted effect of over 50% in size
# BAZ2B inh = BAZ2B (human) inhibition; Q9UIF8; AlphaScreen BAZ2B-H3K14Ac peptide displacement; Potency, µM (doses to about 114 µM), usual class: inhibitors; actives 4.4% (n = 360,000); AID 504333; further: nearly all actives have a fitted effect of over 60% in size
#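 AlphaScreen luminescence quantifies BAZ2B engagement of H3K14Ac peptide; the protein and biotinylated peptide are both at 50 nM final, buffer PBS pH 7.4 with 0.01% Tween-20, all steps at room temperature.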
# Hits are given with their value; - = inactive; ? = inconclusive; . = no result shown; [ ] = dose if it differs, or a comment. The call rests on the fitted dose curve; in most records, active means well fitted curve in the direction sought with a large enough effect; inconclusive means small, poorly fitted or top-dose-only effect, or another doubt; inactive means no such curve, though single readings can be large; an effect the other way counts as inactive or inconclusive.
SMILES,HP1b chromo inh,Sfp inh,L3MBTL1 inh,G9a inh,JMJD2A Tudor,BAZ2B inh
O=C(NN=C1CCCC1)c1cccc(O)c1,-,-,.,-,-,-
O=C1C[C@@H](c2ccc(O)c(O)c2)Oc2cc(O[C@H]3O[C@@H](CO)[C@H](O)[C@@H](O)[C@@H]3O)cc(O)c21,.,-,.,.,.,.
Cc1onc(-c2ccccc2)c1C(=O)N1CCN(Cc2ccccc2)CC1,-,-,.,-,-,-
O=C(Oc1cccccc1=O)c1ccccc1,-,25µM,-,25µM,-,?
COc1ccc(NC(=O)CN(C)C(=O)c2cc3c(s2)CCC(C)C3)cc1 (stereo not given),-,-,.,-,-,-
COCCCn1c(C)cc(C(=O)COC(=O)C23CC4CC(CC(O)(C4)C2)C3)c1C,-,.,-,-,-,-
COCCN1C(=O)C(=O)/C(=C(/O)c2ccc(S(=O)(=O)N3CCOCC3)cc2)C1c1cccc(O)c1 (stereo not given),-,-,-,-,-,?
COc1cccc(CN2CCN(S(=O)(=O)c3ccccc3)CC2)c1OC,?,.,.,.,28µM,.
CC1CC=C2C(C#N)=C(N)C(C#N)(C#N)C(c3cccs3)C2C1 (stereo not given),-,-,-,39.8µM,-,-
Cc1c(CCO)c(=O)n(-c2ccccc2)n1S(=O)(=O)c1ccc(Cl)cc1,-,-,.,25µM,?,?
N#Cc1c(N)n(-c2cccc(O)c2)c2nc3ccccc3nc12,-,-,-,-,-,-
O=C(Nc1ccccc1N1CCCCC1)C1CCN(C(=O)c2ccc(Cl)cc2)CC1,-,.,-,?,-,-
O=C(NC(=S)Nc1ccc(S(=O)(=O)Nc2ccccc2)cc1)C1CC1,-,-,-,14µM,-,-
Cc1ccc(NC(=S)Nc2cccc3cnccc23)cc1,-,44.7µM,.,35.5µM,-,?
C=CCN=c1scc(C)n1/N=C/c1ccc(O)c(O)c1,-,32µM,-,?,?,40µM
Cc1ccc(C(=O)Nc2ccc(S(=O)(=O)O)c3cc(S(=O)(=O)O)cc(S(=O)(=O)O)c23)cc1NC(=O)c1cccc(NC(=O)Nc2cccc(C(=O)Nc3cc(C(=O)Nc4ccc(S(=O)(=O)O)c5cc(S(=O)(=O)O)cc(S(=O)(=O)O)c45)ccc3C)c2)c1,.,-,.,0.28µM,.,.
C[C@H](NC(=O)c1ccco1)C(=O)NNC(=O)COc1cccc(C(F)(F)F)c1,-,.,-,.,-,.
Cc1c(C(=O)N(Cc2ccccc2F)C2CCS(=O)(=O)C2)oc2ccccc12 (stereo not given),-,.,.,-,-,-
S=c1[nH]nc(CSc2nc3ccccc3s2)n1C1CCCCC1,-,-,-,10µM,?,?
Cc1ccccc1C(=O)/C(C#N)=N/Nc1c(C)n(C)n(-c2ccccc2)c1=O,-,-,-,-,50µM,50µM
CC(C)CC(=O)Nc1ccc(C(=O)NNC(=S)NC(=O)C2CCCCC2)cc1,-,-,-,?,89.1µM,-
CCc1nnc(NC(=O)c2sc3nc4c(cc3c2N)CCCCC4)s1,-,-,-,-,-,-
CCc1cccc(OCC2Cn3c(nc4c3c(=O)n(C)c(=O)n4C)O2)c1 (stereo not given),-,-,-,.,-,-
CN1CCN(C(=O)c2cc(COc3c(F)cccc3F)on2)CC1c1ccccc1 (stereo not given),-,10µM,-,.,-,-
COc1ccc(NC(=O)c2cc3ccccc3cc2OC)cc1,?,-,-,-,?,-
SMILES,HP1b chromo inh,Sfp inh,L3MBTL1 inh,G9a inh,JMJD2A Tudor,BAZ2B inh
CN(C)c1ccc([C@@H]2[C@@H]([N+](=O)[O-])[C@H]3C=Cc4ccccc4N3[C@H]2C(=O)c2ccc(Cl)cc2)cc1,?,-,?,7.94µM,44.7µM,31.6µM
Cc1ccc2sc(-c3ccc(NC(=O)c4cc(-n5cnnc5)ccc4Cl)cc3)nc2c1,-,-,-,?,-,-
COc1ccc(NC(=O)N2CC3(CCN(C(=O)c4ccco4)CC3)C2)cc1,.,-,.,-[12.7 µM],.,.
CCOC(=O)c1cc(-c2ccccc2)n(Cc2cc(CC)no2)n1,-,.,-,-[2.33 µM],-,-
CCCOc1ccc(C2/C(=C(/O)c3ccc(F)cc3)C(=O)C(=O)N2CCCN(C)C)cc1 (stereo not given),-,-,-,39.8µM,-,-
O=C(NCc1ccc2c(c1)OCO2)c1cc2c(s1)CSC2,-,-,-,35.5µM,-,-
COc1cc(NC(=O)CC2C(=O)OCCN2Cc2ccccc2)cc(OC)c1 (stereo not given),-,.,.,?,-,-
O=c1[nH]c2ccccc2nc1/C=C/c1ccc(Cl)cc1,-,-,.,-,10µM,-
CC(SC1=NS(=O)(=O)c2ccccc21)C(=O)O (stereo not given),?,.,.,.,28µM,.
